PubChem BioAssay
A number with no mark means an inactive call. The rule behind the calls is not given here.

Target: Pantothenate synthetase (Mycobacterium tuberculosis (strain ATCC 25618 / H37Rv)) (UniProt P9WIL5)
Experiment: Coupled enzyme confirmation of inhibitors against recombinant Mtb PanC (AID 375);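 note: 0% = full reaction with vehicle and 100% = no enzyme background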
Conditions: coupled enzyme assay; at 10 µM, stronger effect = higher value

Sequence of Pantothenate synthetase (Mycobacterium tuberculosis (strain ATCC 25618 / H37Rv)) (P9WIL5 whole entry, looked up): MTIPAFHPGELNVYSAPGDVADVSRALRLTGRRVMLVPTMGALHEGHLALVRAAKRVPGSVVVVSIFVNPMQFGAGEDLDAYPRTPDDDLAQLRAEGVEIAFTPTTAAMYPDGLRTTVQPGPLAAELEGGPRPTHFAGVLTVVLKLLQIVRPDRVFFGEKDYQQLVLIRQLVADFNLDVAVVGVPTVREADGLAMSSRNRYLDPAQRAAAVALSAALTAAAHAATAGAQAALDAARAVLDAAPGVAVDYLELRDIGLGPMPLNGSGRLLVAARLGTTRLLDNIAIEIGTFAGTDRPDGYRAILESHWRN

SMILES	inhibition
O=C(Nc1cccc(-c2nnc(-c3ccccc3)o2)c1)C1CCCCC1	0%
O=C(c1ccco1)N1CCN(C(=O)c2ccc(Cn3cc(Br)cn3)o2)CC1	4%
O=C(N1CCCCCC1)N1CCN(S(=O)(=O)N2CCCCC2)CC1	0%
O=C(CN1CCN(c2nc(-c3ccc(Cl)cc3)cs2)CC1)NCc1ccco1	4%
COc1cc2nc(C3CCC3)n(NC(=O)C3CCCC(OC)C3)c(=O)c2cc1OC (stereo not given)	2%
O=C(COC(=O)C1=COCCO1)Nc1ccccc1Oc1ccccc1	1%
COc1ccc(N2C(=O)CC(N3CCN(c4ccccc4F)CC3)C2=O)cc1 (stereo not given)	0%
O=C(CN1CCN(Cc2ccc3c(c2)OCO3)CC1)N1CCc2[nH]c3ccc(F)cc3c2C1	0%
CCOC(=O)CCc1c(C)nc2cc(-c3ccc(F)cc3)[nH]n2c1=O	0%
COc1ccc(CNC(=O)c2cc3c(=O)n4ccccc4nc3n(Cc3ccco3)c2=N)cc1	0%
N#CC1=C(N)Oc2n[nH]c(-c3cccs3)c2C1c1cccs1 (stereo not given)	2%
COc1ccc(S(=O)(=O)Nc2ccc(F)c(F)c2)cc1Cl	0%
COCCNC(=O)CN1CCN(C(c2ccccc2)c2ccccc2)CC1	2%
Cn1c(/C=N/n2cnnc2)nc2ccccc21	2%
Nc1ccc(-n2c(N)c(C(=O)NCc3ccc4c(c3)OCO4)c3nc4ccccc4nc32)cc1	14%
CCOc1ccc(C2C(C#N)=C(N)Oc3cc(C)n(Cc4ccco4)c(=O)c32)cc1OC (stereo not given)	2%
Cc1ccc2c(c1)CCCN2C(=O)C1CCCO1 (stereo not given)	5%
O=C(CCCN1C(=O)c2ccccc2C1=O)N1CCC(c2ccccc2)C1 (stereo not given)	4%
Cc1ccc(N2CCN(C(=O)c3ccccc3Br)CC2)c(C)c1	6%
O=C(Nc1cccnc1)c1ccc2c(c1)OCO2	0%

SMILES	inhibition
Cn1c(Cc2csc(N)n2)nnc1SCC(=O)NC1CCCCC1	4%
Clc1ccc(C2Nc3ccccc3-n3cccc32)cc1 (stereo not given)	0%
O=C(Nc1ccc(Cl)cc1)N1CCSCC1	1%
COCCCn1c(SCC(=O)N2CCc3ccccc32)nnc1-c1ccoc1C	9%
Cc1cc(NC(=O)CS(=O)(=O)c2cn(Cc3cccc(F)c3)c3ccccc23)no1	4%
CC[C@]1(O)CC2CN(CCc3c([nH]c4ccccc34)[C@@](C(=O)OC)(c3cc4c(cc3OC)N(C=O)[C@H]3[C@@](O)(C(=O)OC)[C@H](OC(C)=O)[C@]5(CC)C=CCN6CC[C@]43[C@@H]65)C2)C1 (stereo not given in full)	1%
Cc1cc(NC(=O)CSc2nccn2-c2ccc(F)cc2)no1	5%
Cc1nnc(NC(=O)CSc2nnc(-c3ccc(S(=O)(=O)N4CCCC4)cc3)n2C)s1	8%
CCOC(=O)c1c(NC(=O)c2ccoc2C)sc2c1CCC2	7%
Cc1noc(C)c1COc1cccc(C(=O)Nc2ccc(C#N)cc2)c1	0%
Cn1c(=O)[nH]c(=O)c2[nH]c(CN3CCN(C(=O)c4ccco4)CC3)nc21	0%
COc1ccc(CN2CC(C(=O)NCCCOC(C)C)CC2=O)cc1 (stereo not given)	3%
Cc1cc2c(c(=O)o1)C(Cc1ccccc1)C(C#N)=C(N)O2 (stereo not given)	1%
C=CCSc1nnc(-c2ccc(Cl)cc2Cl)o1	5%
CC(C)OC(=O)CSc1nnc(-c2ccco2)n1N	0%
CC(=O)N1CN(C2CCCC2)Cc2c1sc1c2CCCC1	0%
CCCCC(c1nnnn1C1CCCC1)N1CCN(C2CCCCC2)CC1 (stereo not given)	1%
COc1ccc(C(NC(=O)c2ccco2)c2ccc(OC)c(OC)c2)cc1 (stereo not given)	0%
O=C(O)CC1NC(=O)N(c2ccccc2)C1=O (stereo not given)	0%
O=C(COC(=O)c1ccco1)NCc1cccs1	0%
